The panel holds about 83,000 compounds, 20% with a hit somewhere; the sample as a whole holds those more often.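 Testing used 96-well plates and a 48-hour single-concentration exposure. Example: -40 means 40% of the starting cells died.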 A number with no mark means an inactive call. Calls of active or inactive are those of the source.
What follows are compounds tested on HCT-116 colon (assay: NCI-60 one-dose screen, 48 h (100 = growth as untreated, 0 = no growth, -100 = all killed)). Details: 10 µM unless noted.
Experimental: Growth inhibition of the HCT-116 human tumor cell line is measured as a screen for anti-cancer activity. Cells are grown in 96 well plates and exposed to the test compound for 48 hours. Compounds are tested at a single concentration, which is 10^-5 M for most compounds. The reported endpoint is percent growth (GI% or GIPRCNT), where numbers from 0 - 100% represent growth inhibition, and numbers from -100% - 0 represent cell death. For example, a value of 40 represents 60% growth inhibition. A value of 0 means no net growth occurred over the course of the experiment. A value of -40 indicates 40% of cells at the beginning of the experiment died by the end of the experiment. A value of -100 means all cells are dead at the end of the experiment.
NCI-60 Human Tumor Cell Lines Screen was performed using the standard one-dose NCI protocol, which is described in more detail at https://dtp.cancer.gov/discovery_development/nci-60/default.htm.
Compounds with GIPRCNT values below 10 were considered active. Activity score was based on GIPRCNT using the following formula: […]
Score is 0 for GIPRCNT values of 100 or above, 50 for GIPRCNT values of 0, and 100 for GIPRCNT values of -100.

| SMILES | growth |
| --- | --- |
| Cc1ccc(C(=O)Nc2ccc(CN3CCN(C)CC3)c(C(F)(F)F)c2)cc1C#Cc1cnc(N)c2ccc(C#N)cc12 | 13.9% |
| NC(CSC(c1ccccc1)(c1ccccc1)c1ccccc1)C(=O)NCC(=O)O (stereo not given) | 40.8% |
| CCN(CC)CCNc1ncnc2c1cnn2-c1ccc(Cl)cc1 | 77.8% |
| COC(=O)c1ccc2[nH]c(O)c(C(=Nc3ccc(N(C)C(=O)CN4CCN(C)CC4)cc3)c3ccc([N+](=O)[O-])cc3)c2c1 | 20.4% |
| CCC(C)CC(N)O (stereo not given) | 111% |
| COc1ccc(OC)c(Cn2cc3c(c2)-c2oncc2CC3)c1 | 16.8% |
| O=C(N/N=C\c1ccc(Cl)cc1)C(=O)N/N=C\c1ccc(Cl)cc1 | 106% |
| Cc1nc2c(nnn2-c2ccccc2)c2nc(-c3ccccc3)oc(=O)c12 | 101% |
| C=C(NC(=O)[C@H](C(C)C)N(C)c1cccc2[nH]ccc12)C(=O)OC | 94.1% |
| Cc1ccc(S(=O)(=O)NC(CCC(=O)Nc2ccccc2)C(=O)Nc2ccccc2)cc1 (stereo not given) | -49.5% (active) |
| COC(=O)C(C(=O)OC)C(Br)C(Br)C(Br)c1ccccc1 (stereo not given) | 16.5% |
| CN1CCN(Cc2ccc(NC(=O)c3ccc(C#Cc4c(N)ncc5ccc(F)cc45)cc3)cc2C(F)(F)F)CC1 | -95.4% (active) |
| CCCCCCCCCCCCOC(=N)N(C)C | 87.6% |
| CCCCCCCCCC(C)NC(=O)CCl (stereo not given) | 95.7% |
| CCOc1ccc(Br)cc1/C=C(\C#N)c1ccc([N+](=O)[O-])cc1 | 67.9% |
| CCCCCCCCCC[N+](C)(C)N | 95.5% |
| N#Cc1c2ncccc2c2nnc3cc(Cl)c(Cl)cc3n12 | 78.7% |
| O=C(CCl)NC1c2ccccc2Oc2ccccc21 | 45.9% |
| Clc1ccc(N/N=C(\c2ccccc2)c2ccccn2)nc1 | 2.71% (active) |
| COc1ccc(-c2nnc(SCC(=O)Nc3ccc(C(=O)/C=C/c4cc(OC)c(OC)c(OC)c4)cc3)n2-c2ccccc2)cc1OC | -84.5% [100 µM] (active) |

| SMILES | growth |
| --- | --- |
| CCCCCCCCCCCCCCCC[n+]1cccc(C#N)c1 | 24% |
| CC1=C(C)C[C@]2(C(=O)O[C@H]3CCCC[C@@H]32)[S@](=O)C1 | 108% |
| O=C1/C(=N\c2cc(=O)[nH]n2S(=O)(=O)c2ccccc2)Nc2ccccc21 | 99.3% |
| C/C(=C\c1ccc2ccccc2c1)[N+](=O)[O-] | -40.7% (active) |
| COc1cc(/C=C/C(=O)/C=C(/C=C/c2ccc(OC(C)=O)c(OC)c2)OB(F)F)ccc1OC(C)=O | 6.64% (active) |
| CN1CCN(Cc2ccc(NC(=O)c3cncc(C#Cc4c(N)ncc5ccc(F)cc45)c3)cc2C(F)(F)F)CC1 | 4.69% (active) |
| COc1ccc2c(c1)/C(=C/c1c(-c3cc(OC)c(OC)c(OC)c3)nc3sccn13)C(=O)N2 | 88.3% |
| CCNc1nnc(COc2ccc(CNC(=O)CCCC/C=C/C(C)C)cc2OC)o1 | 87.2% |
| Oc1ccc2ccccc2c1/C=N\Nc1ccccn1 | 1.72% (active) |
| COc1cc2cn3c4ccc(O)cc4[nH]c(=O)c3c2cc1OC | -100% (active) |
| O=C1NCCN1/N=C/c1c(Cl)nc2n1CCS2 | 93.5% |
| COc1cccc2c1nc1cccc(OC)c1[n+]2[O-] | 39.3% |
| CC(=O)CC(=O)OC/C=C(/C)CCC=C(C)C | 98.9% |
| C=CCNC(=S)NNc1ccc([N+](=O)[O-])cn1 | 97.6% |
| O=C(/C=C1\C(=O)N(Cc2ccc([N+](=O)[O-])cc2)c2ccccc21)c1ccc(OCCN2CCCCC2)cc1 | -91.2% (active) |
| NCCCOc1cc2ccccc2cc1C(=O)Nc1ccc(Cl)cc1OC(=O)c1cc2ccccc2cc1OCCCN | -92.6% (active) |
| CCOC(=O)NNc1[nH]c(-c2ccc(OC)cc2)cc1C#N | 85.4% |
| CCCCCSc1ccc2nc(NC(=O)OCC)sc2c1 | 26% |
| COCC(=O)NNc1[nH]c(-c2ccc(OC)cc2)cc1C#N | 110% |
| CCCCCCCCCCN1CC2CCCCC2C1 (stereo not given) | 53.6% |

From PubChem BioAssay (NCI)
